Measured values: PubChem BioAssay AID1159580 (chemical genetic matrix, 2015)
Out of some 5,500 compounds screened, about 2,000 (36%) were called active. Another 18% or so got no clear call; they are omitted. Rule as the data show it: active = normalized growth mostly below about 0.91 (no sharp cut-off); inconclusive = no clear call, values can overlap the other calls; inactive = mostly above about 0.92. Some of the results follow.

Test: chemical genetic growth profiling, strain panel (AID 1159580);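 also: tested at 20 µM; growth read once vehicle control cultures reached saturation at 30 °C; 1 = growth at the plate median or of vehicle wells; lower values mean less growth of the strain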
Conditions: growth OD

Measured: normalized growth

Cc1ccc(S(=O)(=O)NC(=O)NN2CC3CCCC3C2)cc1 (stereo not drawn)
inactive: S. cerevisiae deletion strains, locus YJR043C, strain POL32, active compounds read low 0.991 | S. cerevisiae deletion strains, locus YJR066W, strain TOR1, active compounds read low 0.904 | S. cerevisiae deletion strains, locus YKL009W, strain mrt4, active compounds read low 1.02 | S. cerevisiae deletion strains, locus YKL068W, active compounds read low 1.01 | S. cerevisiae deletion strains, locus YKL085W, strain MDH1 (second series), active compounds read low 1.04 | S. cerevisiae deletion strains, locus YKL085W, strain MDH1, active compounds read low 1.04 | S. cerevisiae deletion strains, locus YKL160W, strain elf1, active compounds read low 0.98 | S. cerevisiae deletion strains, locus YKL190W, strain CNB1, active compounds read low 1.01 | S. cerevisiae deletion strains, locus YKR001C, strain vps1, active compounds read low 1.01 | S. cerevisiae deletion strains, locus YKR026C, strain gcn3, active compounds read low 0.978 | S. cerevisiae deletion strains, locus YKR091W, strain srl3, active compounds read low 0.974 | S. cerevisiae deletion strains, locus YLL001W, strain dnm1, active compounds read low 0.953 | S. cerevisiae deletion strains, locus YLL026W, active compounds read low 0.974 | S. cerevisiae deletion strains, locus YLL041C, strain sdh2, active compounds read low 0.982 | S. cerevisiae deletion strains, locus YLR027C, strain aat2, active compounds read low 0.976 | S. cerevisiae deletion strains, locus YLR039C, strain RIC1, active compounds read low 0.943 | S. cerevisiae deletion strains, locus YLR058C, strain SHM2, active compounds read low 1.01 | S. cerevisiae deletion strains, locus YLR102C, strain apc9, active compounds read low 1.01 | S. cerevisiae deletion strains, locus YLR113W, strain HOG1, active compounds read low 0.974 | S. cerevisiae deletion strains, locus YLR221C, strain rsa3, active compounds read low 0.976 | S. cerevisiae deletion strains, locus YLR258W, strain gsy2, active compounds read low 0.99 | S. cerevisiae deletion strains, locus YLR262C, strain YPT6 (second series), active compounds read low 0.927 | S. cerevisiae deletion strains, locus YLR262C, strain YPT6, active compounds read low 0.967 | S. cerevisiae deletion strains, locus YLR268W, strain sec22, active compounds read low 0.999 | S. cerevisiae deletion strains, locus YLR320W, strain mms22, active compounds read low 0.983 | S. cerevisiae deletion strains, locus YLR330W, strain CHS5, active compounds read low 1 | S. cerevisiae deletion strains, locus YLR342W, strain FKS1 (second series), active compounds read low 0.992 | S. cerevisiae deletion strains, locus YLR342W, strain FKS1, active compounds read low 0.996 | S. cerevisiae deletion strains, locus YLR357W, strain rsc2, active compounds read low 0.989 | S. cerevisiae deletion strains, locus YLR370C, strain arc18, active compounds read low 0.953 | S. cerevisiae deletion strains, locus YLR371W, strain rom2, active compounds read low 1.01 | S. cerevisiae deletion strains, locus YLR384C, strain iki3, active compounds read low 0.993 | S. cerevisiae deletion strains, locus YLR418C, strain cdc73, active compounds read low 1.02 | S. cerevisiae deletion strains, locus YML016C, strain PPZ1, active compounds read low 0.996 | S. cerevisiae deletion strains, locus YML032C, strain rad52, active compounds read low 1.01 | S. cerevisiae deletion strains, locus YML120C, strain ndi1, active compounds read low 1.01 | S. cerevisiae deletion strains, locus YML124C, strain tub3, active compounds read low 1.01 | S. cerevisiae deletion strains, locus YMR058W, strain fet3, active compounds read low 0.958 | S. cerevisiae deletion strains, locus YMR078C, strain ctf18, active compounds read low 1.02 | S. cerevisiae deletion strains, locus YMR125W, strain sto1, active compounds read low 0.966 | S. cerevisiae deletion strains, locus YMR129W, active compounds read low 0.97 | S. cerevisiae deletion strains, locus YMR205C, strain PFK2, active compounds read low 0.991 | S. cerevisiae deletion strains, locus YMR223W, strain ubp8, active compounds read low 1.03 | S. cerevisiae deletion strains, locus YMR231W, strain pep5, active compounds read low 0.989 | S. cerevisiae deletion strains, locus YMR263W, strain SAP30, active compounds read low 1.02 | S. cerevisiae deletion strains, locus YMR307W, strain GAS1, active compounds read low 1.04 | S. cerevisiae deletion strains, locus YNL067W, strain RPL9B, active compounds read low 1.03 | S. cerevisiae deletion strains, locus YNL071W, strain lat1, active compounds read low 0.974 | S. cerevisiae deletion strains, locus YNL153C, strain GIM3, active compounds read low 1 | S. cerevisiae deletion strains, locus YNL183C, strain NPR1, active compounds read low 0.92 | S. cerevisiae deletion strains, locus YNL209W, strain ssb2, active compounds read low 0.977 | S. cerevisiae deletion strains, locus YNL233W, strain BNI4, active compounds read low 1.01 | S. cerevisiae deletion strains, locus YNL248C, strain rpa49, active compounds read low 0.982 | S. cerevisiae deletion strains, locus YNL250W, strain rad50, active compounds read low 1.03 | S. cerevisiae deletion strains, locus YNL271C, strain bni1, active compounds read low 1.01 | S. cerevisiae deletion strains, locus YNL298W, strain CLA4, active compounds read low 1.04 | S. cerevisiae deletion strains, locus YNL307C, strain MCK1, active compounds read low 1.02 | S. cerevisiae deletion strains, locus YNL322C, strain KRE1 (second series), active compounds read low 0.978 | S. cerevisiae deletion strains, locus YNR049C, strain mso1, active compounds read low 0.961 | S. cerevisiae deletion strains, locus YNR052C, strain pop2, active compounds read low 1.01 | S. cerevisiae deletion strains, locus YOL012C, strain htz1 0.86 | S. cerevisiae deletion strains, locus YOL147C, strain pex11, active compounds read low 1.02 | S. cerevisiae deletion strains, locus YOR001W, strain rrp6, active compounds read low 0.99 | S. cerevisiae deletion strains, locus YOR061W, strain CKA2, active compounds read low 0.996 | S. cerevisiae deletion strains, locus YOR069W, strain VPS5, active compounds read low 1.01 | S. cerevisiae deletion strains, locus YOR070C, strain gyp1, active compounds read low 0.985 | S. cerevisiae deletion strains, locus YOR080W, strain dia2, active compounds read low 0.97 | S. cerevisiae deletion strains, locus YOR083W, strain WHI5, active compounds read low 0.982 | S. cerevisiae deletion strains, locus YOR106W, strain vam3, active compounds read low 0.968 | S. cerevisiae deletion strains, locus YOR136W, strain idh2, active compounds read low 1.01 | S. cerevisiae deletion strains, locus YOR144C, strain elg1, active compounds read low 1.01 | S. cerevisiae deletion strains, locus YOR184W, strain ser1, active compounds read low 1 | S. cerevisiae deletion strains, locus YOR231W, strain MKK1, active compounds read low 0.971 | S. cerevisiae deletion strains, locus YOR265W, strain rbl2, active compounds read low 0.967 | S. cerevisiae deletion strains, locus YOR270C, strain vph1, active compounds read low 1.03 | S. cerevisiae deletion strains, locus YOR290C, strain snf2, active compounds read low 0.939 | S. cerevisiae deletion strains, locus YOR316C, strain cot1, active compounds read low 1.01 | S. cerevisiae deletion strains, locus YPL051W, strain arl3, active compounds read low 0.959 | S. cerevisiae deletion strains, locus YPL078C, strain atp4, active compounds read low 0.978 | S. cerevisiae deletion strains, locus YPL106C, strain sse1, active compounds read low 1 | S. cerevisiae deletion strains, locus YPL240C, strain hsp82, active compounds read low 0.985 | S. cerevisiae deletion strains, locus YPL256C, strain CLN2, active compounds read low 0.965 | S. cerevisiae deletion strains, locus YPR119W, strain clb2, active compounds read low 1.01 | S. cerevisiae deletion strains, locus YPR141C, strain kar3, active compounds read low 1.03 | S. cerevisiae deletion strains, locus YPR163C, strain tif3, active compounds read low 1.02 | S. cerevisiae deletion strains, locus YPR167C, strain met16, active compounds read low 1.02 | S. cerevisiae deletion strains, strain wtn01, active compounds read low 1 | S. cerevisiae strains, strain wild type, active compounds read low 0.997
